Assay results as given in PubChem BioAssay (NCATS).
Results filed as inconclusive are left out. Values without a mark were called inactive. Active and inactive are the calls of the source. Unless noted, the call rests on the fitted dose curve; in most records, active means well fitted curve in the direction sought with a large enough effect; inconclusive means small, poorly fitted or top-dose-only effect, or another doubt; inactive means no such curve, though single readings can be large; an effect the other way counts as inactive or inconclusive.

Assays:
[1] = Primary qHTS for small molecule stabilizers of the endoplasmic reticulum resident proteome: Secreted ER Calcium Modulated Protein (SERCaMP) assay (AID 1508630)
Method in brief: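 GLuc-SERCaMP-expressing SH-SY5Y cells, pretreated 16 h with compound, are challenged with thapsigargin to empty ER calcium stores; after 4 h, coelenterazine is added directly to the medium and luminescence is imaged.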

[2] = target: N-terminal Xaa-Pro-Lys N-methyltransferase 1 (Homo sapiens) (UniProt Q9BV86); experiment: Confirmatory qHTS for Inhibitors of N-terminal methyltransferase 1 (NTMT1): MTaseGlo Assay (AID 1645874); further: nearly all actives have a fitted effect of over 65% in size; further: potency means the concentration at half of the fitted maximal effect
N-terminal Xaa-Pro-Lys N-methyltransferase 1 (Homo sapiens), sequence (Q9BV86 whole entry, looked up): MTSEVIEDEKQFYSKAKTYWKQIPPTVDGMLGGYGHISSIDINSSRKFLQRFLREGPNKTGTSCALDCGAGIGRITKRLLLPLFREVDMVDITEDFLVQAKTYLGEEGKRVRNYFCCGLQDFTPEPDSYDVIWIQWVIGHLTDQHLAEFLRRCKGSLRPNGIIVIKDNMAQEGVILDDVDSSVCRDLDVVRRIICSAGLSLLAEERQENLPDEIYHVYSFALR
Method in brief: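 NTMT1 (125 nM) preincubated 15 min with compound and 100 uM SAM, then 1 uM SPKRIA peptide added for 30 min at room temperature. SAH detected by MTase-Glo luminescence; normalized to no-enzyme and DMSO controls, fitted to 4-parameter Hill.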

[3] = Primary qHTS for inhibitors of nuclear receptor binding SET domain protein 2 (NSD2) in an isogenic RCH-ACV NSD2 p.E1099K mutant (9B) (AID 1645876); further: nearly all actives have a fitted effect of over 70% in size; further: potency means the concentration at half of the fitted maximal effect
[4] = Primary qHTS for inhibitors of nuclear receptor binding SET domain protein 2 (NSD2) in an RCH-ACV wild type WT cells (2C) (AID 1645877); further: nearly all actives have a fitted effect of over 70% in size; further: potency means the concentration at half of the fitted maximal effect
[5] = target: Calcium and integrin-binding protein 1 (Homo sapiens) (UniProt Q99828); experiment: Primary qHTS for Identification of Calcium Integrin Binding Protein 1 (CIB1) Competitor (AID 1508620);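 further: GST tagged CIB1 binding a fluorescein labelled alphaIIb integrin peptide tracer; top concentration of the series differs between compounds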
Calcium and integrin-binding protein 1 (Homo sapiens), sequence (Q99828 whole entry, looked up): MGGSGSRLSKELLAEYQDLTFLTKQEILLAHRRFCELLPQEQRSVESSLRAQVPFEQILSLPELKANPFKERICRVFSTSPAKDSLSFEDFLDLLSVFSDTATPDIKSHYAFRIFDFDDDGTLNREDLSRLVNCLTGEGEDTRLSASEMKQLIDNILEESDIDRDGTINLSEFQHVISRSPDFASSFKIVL
Method in brief: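 CIB1-GST (1 uM final) and compound incubated 15 min at room temperature before adding FITC-alphaIIb peptide tracer (100 nM final). Competition for binding read by fluorescence polarization (ex 480, em 540) after another 15 min at room temperature.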

[6] = target: Cytochrome P450 2D6 (Homo sapiens) (UniProt P10635); experiment: Cytochrome P450 family 2 subfamily D member 6 (CYP2D6) small molecule antagonists: luciferase biochemical (cell-free) qHTS assay (AID 1645840; active means well fitted curve in the direction sought with a large enough effect in the repeat runs; an effect the other way counts as inactive or inconclusive; further: nearly all actives have a fitted effect of over 55% in size; further: potency means the concentration at half of the fitted maximal effect)
Cytochrome P450 2D6 (Homo sapiens), sequence (P10635 whole entry, looked up): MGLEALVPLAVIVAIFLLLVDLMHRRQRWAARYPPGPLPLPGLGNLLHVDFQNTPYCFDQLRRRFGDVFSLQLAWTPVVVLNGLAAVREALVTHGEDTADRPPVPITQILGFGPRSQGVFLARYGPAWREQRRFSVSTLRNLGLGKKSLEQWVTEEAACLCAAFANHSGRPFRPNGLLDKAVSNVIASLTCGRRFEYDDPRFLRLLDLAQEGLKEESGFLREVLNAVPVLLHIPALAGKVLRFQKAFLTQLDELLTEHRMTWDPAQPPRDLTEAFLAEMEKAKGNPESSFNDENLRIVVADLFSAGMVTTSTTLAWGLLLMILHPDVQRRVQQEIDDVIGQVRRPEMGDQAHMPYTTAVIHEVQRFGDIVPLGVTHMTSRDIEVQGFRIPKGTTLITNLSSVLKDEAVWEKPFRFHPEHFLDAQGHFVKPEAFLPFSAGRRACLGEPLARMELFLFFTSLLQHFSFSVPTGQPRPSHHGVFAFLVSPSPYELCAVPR
Method in brief: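 P450-Glo luminescent screen: recombinant CYP2D6 enzyme–proluciferin substrate mix preincubated with compound 10 min at room temperature, then NADPH regeneration added for 1 h at room temperature. Detection reagent added for 20 min; luciferin light read as relative luminescence units.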

[7] = target: Cytochrome P450 2C9 (Homo sapiens) (UniProt P11712); experiment: Cytochrome P450 family 2 subfamily C member 9 (CYP2C9) small molecule antagonists: luciferase biochemical (cell-free) qHTS assay (AID 1645842; active means well fitted curve in the direction sought with a large enough effect in the repeat runs; an effect the other way counts as inactive or inconclusive; further: nearly all actives have a fitted effect of over 55% in size; further: potency means the concentration at half of the fitted maximal effect)
Cytochrome P450 2C9 (Homo sapiens), sequence (P11712 whole entry, looked up): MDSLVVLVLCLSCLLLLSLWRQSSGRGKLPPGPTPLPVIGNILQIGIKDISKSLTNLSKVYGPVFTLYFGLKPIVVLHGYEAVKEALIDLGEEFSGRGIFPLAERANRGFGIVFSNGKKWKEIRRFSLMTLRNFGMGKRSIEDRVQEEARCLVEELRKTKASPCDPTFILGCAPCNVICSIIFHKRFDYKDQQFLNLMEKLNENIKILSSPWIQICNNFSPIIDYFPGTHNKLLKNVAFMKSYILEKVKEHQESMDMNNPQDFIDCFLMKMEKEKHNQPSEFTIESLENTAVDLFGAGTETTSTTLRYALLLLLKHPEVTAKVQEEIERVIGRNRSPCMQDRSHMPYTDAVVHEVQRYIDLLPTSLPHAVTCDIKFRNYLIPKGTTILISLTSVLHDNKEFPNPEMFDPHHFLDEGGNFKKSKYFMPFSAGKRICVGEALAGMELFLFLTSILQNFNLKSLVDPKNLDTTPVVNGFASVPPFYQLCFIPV
Method in brief: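 Luminescence, after 20 min with luciferin detection reagent, reflected CYP2C9 turnover during a 1 h NADPH-driven reaction at 37C. Enzyme-substrate mix contained 0.4% bovine serum albumin and was preincubated with compound 10 min at room temperature.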

## CN(C)CCCn1cc(C2=C(c3c[nH]c4ccccc34)C(=O)NC2=O)c2ccccc21
[1]
  outcome: inactive
[2]
  Potency: 39.8 µM (active)
[3]
  Potency: 5.78 µM (active)
[4]
  Potency: 3.25 µM (active)

## C=C1/C(=C/C=C2\CCC[C@]3(C)[C@@H]([C@@H](C)OCCC(O)(CC)CC)CC[C@@H]23)C[C@@H](O)C[C@@H]1O
[5]
  Potency: inactive
[4]
  Potency: 20.5 µM (active)

## CCCCCCCCCC(=O)O
[6]
  Potency: inactive
[7]
  Potency: inactive

## C=C1C(=O)OC2C=C(C)CC/C=C(\CO)CC(O)C12 (stereo not given)
[5]
  Potency: inactive
[4]
  Potency: 20.5 µM (active)

## NC(=O)C[C@@H](N)C(=O)O
[1]
  outcome: inactive

## COc1ccccc1C(=O)Nc1cc2c(cc1N1CCCC1)n(C)c(=O)n2C
[5]
  Potency: inactive
[4]
  Potency: 23.5 µM (active)

## COC[C@H](c1ccc(C(F)(F)F)cc1)N1CCN(C2(C)CCN(C(=O)c3c(C)ncnc3C)CC2)C[C@H]1C
[6]
  Potency: 16.9 µM (active)

## Cc1cc(C(=O)Cn2cc(C#N)ccc2=O)c(C)n1Cc1ccccc1
[6]
  Potency: inactive
[7]
  Potency: 16.9 µM (active)

## O=S(=O)(O)Oc1ccc(C(c2ccc(OS(=O)(=O)O)cc2)c2ccccn2)cc1
[6]
  Potency: inactive
[7]
  Potency: inactive

## Cc1ccc(C)c(NC(=O)[C@@H]2CCCN2S(=O)(=O)c2cccc3cccnc23)c1
[6]
  Potency: 16.9 µM (active)
[7]
  Potency: 6.74 µM (active)

## CC(=O)O[C@H]1[C@@]2(O)C[C@H](C)[C@H](OC(=O)c3ccccc3)[C@@H]2[C@@H](OC(=O)CO)[C@]2(OC(C)=O)C[C@H]3C(=O)C(C)(C)C[C@@H]3[C@@]1(C)[C@H]2OC(C)=O
[5]
  Potency: inactive
[4]
  Potency: inactive

## Nc1c(CC(=O)O)cccc1C(=O)c1ccccc1
[6]
  Potency: inactive
[7]
  Potency: inactive

## Cn1ncc(Cl)c1-c1cc(C(=O)N[C@H](CN)Cc2cccc(F)c2)sc1Cl
[6]
  Potency: 2.68 µM (active)
[7]
  Potency: 9.52 µM (active)

## C=CC(C)(C)c1[nH]c2ccccc2c1C[C@@H]1NC(=O)[C@H](C)NC1=O
[5]
  Potency: inactive
[4]
  Potency: inactive

## CCOc1ccc(-n2c([C@@H](C)N(Cc3cccnc3)C(=O)Cc3ccc(OC(F)(F)F)cc3)nc3ncccc3c2=O)cc1
[5]
  Potency: inactive
[4]
  Potency: 18.3 µM (active)

## COc1cc2c(c(OC)c1CC=C(C)C)C[C@H](c1ccc(O)c(CC=C(C)C)c1O)CO2
[5]
  Potency: inactive
[4]
  Potency: inactive

## COc1ccnc(CS(=O)c2nc3cc(OC(F)F)ccc3[nH]2)c1OC (stereo not given)
[6]
  Potency: inactive
[3]
  Potency: inactive
[4]
  Potency: inactive

## COc1ccc(NC(=O)c2ccc(C(=N)N(C)C)cc2)c(C(=O)Nc2ccc(Cl)cn2)c1
[7]
  Potency: 3.79 µM (active)
[3]
  Potency: inactive
[4]
  Potency: inactive

## O=C(NCCN1CCN(c2cccc3c2OCCO3)CC1)c1ccc(F)cc1
[6]
  Potency: 12 µM (active)
[7]
  Potency: 19 µM (active)
[3]
  Potency: inactive
[4]
  Potency: inactive

## O=C1C(c2[nH]c3ccc(S(=O)(=O)O)cc3c2O)=Nc2ccc(S(=O)(=O)O)cc21
[6]
  Potency: inactive
[7]
  Potency: inactive

## CCOc1ccc(Cc2nc(-c3c(C)nc4ccccn34)cs2)cc1
[2]
  Potency: inactive
[3]
  Potency: 0.183 µM (active)
[4]
  Potency: 0.183 µM (active)

## CN(C)CCN(Cc1ccccc1)C(=O)c1cc(-c2ccc(F)cc2)n2nc(C(C)(C)C)cc2n1
[6]
  Potency: 16.9 µM (active)
[7]
  Potency: 16.9 µM (active)
[3]
  Potency: 3.25 µM (active)
[4]
  Potency: 2.9 µM (active)

## CCC(=O)Oc1ccc2c(c1)CC[C@@H]1[C@@H]2CC[C@]2(C)[C@@H](OC(=O)CC)CC[C@@H]12
[6]
  Potency: inactive
[7]
  Potency: 15.1 µM (active)

## CCCC1(CCC)CCC2(CCN(CCCN(CC)CC)C2)CC1
[2]
  Potency: 50.1 µM (active)
[3]
  Potency: 2.63 µM (active)
[4]
  Potency: 2.09 µM (active)

## CCCCCCCCCCCCCCCC(=O)OC/C=C(C)/C=C/C=C(C)/C=C/C1=C(C)CCCC1(C)C
[6]
  Potency: inactive
[7]
  Potency: 13.5 µM (active)

## O=[N+]([O-])c1ccc(Oc2ccc(N=C=S)cc2)cc1
[6]
  Potency: inactive
[7]
  Potency: 16.9 µM (active)

## C=Cc1ccccc1
[6]
  Potency: inactive
[7]
  Potency: inactive

## CCN1CCN(Cc2ccc(NC(=O)c3ccc(C)c(Oc4ccnc5[nH]ccc45)c3)cc2C(F)(F)F)CC1
[6]
  Potency: 10.7 µM (active)
[3]
  Potency: 0.713 µM (active)
[4]
  Potency: 0.713 µM (active)

## COc1cc(CCC2=NN=C(NC(=O)c3ccc(N4C[C@@H](C)N[C@@H](C)C4)cc3)C2)cc(OC)c1
[3]
  Potency: 5.78 µM (active)

## CCCN1CCC=C(c2cc(-c3ccc(C)cc3)no2)C1
[6]
  Potency: 2.68 µM (active)
[7]
  Potency: inactive
[3]
  Potency: inactive
[4]
  Potency: inactive

## Cc1noc(-c2ccc(-c3ccc(CC(=O)O)cc3)cc2)c1NC(=O)O[C@H](C)c1ccccc1Cl
[7]
  Potency: 3.01 µM (active)

## Cc1cc2occ(CN(C)CCN(C)Cc3cn(-c4cccc(C(F)(F)F)c4)c4ccccc34)c(=O)c2cc1C
[6]
  Potency: 4.77 µM (active)
[7]
  Potency: 21.3 µM (active)
[3]
  Potency: 7.28 µM (active)
[4]
  Potency: 7.28 µM (active)
